# Compounds with a hit are over-represented: about 2.3% of the library has one in this group of screens.
# PLCg1 inh: PLC-gamma1 (human) inhibition, primary screen; P19174; purified PLC-gamma1, fluorogenic substrate, fluorescence; inhibition, % at 12.2 µM; actives 0.84% (n = 370,000); AID 720700; in the data active = inhibition above about 9.5%
# MBD2 DNA inh: MBD2-methylated oligo binding inhibition | Q9UBB5 | TR-FRET, MBD2 binding to methylated oligonucleotide | inhibition, % at 4.4 µM | actives 0.31% (n = 370,000) | AID 686964; in the data active = inhibition above about 13%
# PLC-beta3 inh: blocks human PLC-beta3 enzyme activity; Purified PLC-beta3, fluorogenic substrate, fluorescence; Q01970; actives 0.18% (n = 370,000); inhibition, % at 12.2 µM; AID 720704;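 also: 0% = median of compound wells on plate and 100% = full blocker control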
# LEDGF integ inh: blocks HIV-1 LEDGF/p75-dependent DNA integration. TR-FRET IN-LEDGF/p75 DNA integration, Eu/Cy5. actives 0.64% (n = 370,000). inhibition, % at 3.7 µM. AID 743269;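 active = inhibition above the screen-wide mean plus 3 SD, cut at about 13% in these data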;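 also: signal is the Cy5 over europium emission ratio at 671 and 618 nm; 0% = plate median of compound wells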
# UHRF1 binding: human UHRF1 methylated DNA binding inhibitors. UHRF1 binding to methylated oligo, TR-FRET. inhibition, % at 4.4 µM. actives 0.75% (n = 370,000). AID 687016; in the data active = inhibition above about 21%;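 also: UHRF1 SRA domain binding a hemimethylated CpG hairpin DNA probe; 0% = median of test compound wells and 100% = reference inhibitor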
# PLCgamma1 ctr: inhibits human PLC-gamma1 in PLC-beta3 counter-screen; shares compounds with PLCg1 inh; purified PLC-gamma1, fluorogenic substrate, fluorescence; inhibition, % at 12.3 µM; actives 3.1% (n = 3,300); AID 743258; in the data active = inhibition above about 9.5%
# PLCbeta3 conf: confirmation of human PLC-beta3 inhibitors | inhibition, % at 12.3 µM | purified PLC-beta3, fluorogenic substrate fluorescence | actives 1% (n = 3,300) | shares compounds with PLCg1 inh | AID 743261
# * = called active by the depositor; . = no result shown; ! = not confirmed by another sample. Rule as the data show it, unless noted: active = inhibition above about 11%; inactive = the rest.
SMILES,PLCg1 inh,MBD2 DNA inh,PLC-beta3 inh,LEDGF integ inh,UHRF1 binding,PLCgamma1 ctr,PLCbeta3 conf
COc1ccc(OC)c(S(=O)(=O)N2CCCC(C(=O)Nc3c(C)n(C)n(-c4ccccc4)c3=O)C2)c1 (centres undefined),3,1,2,4,2,.,.
CS(=O)(=O)N(CC(=O)Nc1ccccc1C(=O)N1CCCC1)c1ccc2c(c1)OCO2,9.6*,4,3,2,3,8,0
CN=C1SC(CC(=O)NCCc2ccc(OC)c(OC)c2)C(=O)N1C (centres undefined),11*!,-1,13*!,4,8,9.5*,6
O=S(=O)(c1ccccc1)c1nc(-c2ccccc2Cl)oc1NCCN1CCOCC1,-8,-2,-11,3,1,.,.
COC(=O)C1=C(C)N(Cc2ccc(C(F)(F)F)cc2)C(=NCc2ccc(OC)cc2)NC1c1ccccc1C(F)(F)F (centres undefined),9.9*,1,4,3,4,-5,-5
Cc1nc(SCC(O)CCl)c([N+](=O)[O-])[nH]1 (centres undefined),11*,-7,13*,0,3,0,2
O=C(CCc1ccccc1)N[C@H]1[C@@H](OC(=O)c2cnccn2)CCC[C@@]12C(=O)N(Cc1ccccc1)c1ccccc12,12*,-8,3,5,0,14*,8
COC(=O)CN1CCN(C(=O)c2nocc2C)CC1,-2,-1,0,-2,3,.,.
CCOC(=O)c1ccc(NC(=O)CN2CCN(c3ccccc3)CC2)cc1,-2,-1,-2,-1,0,.,.
CC(=O)c1c[nH]c(C(=O)NCC2CCCO2)c1 (centres undefined),-1,-2,0,0,0,.,.
O=C(Nc1ccc(F)cc1)OCCN1C(=O)CCC12CCC(c1ccc(Cl)cc1)CC2 (centres undefined),4,-1,0,1,3,.,.
O=C(Nc1ccc(F)cc1)OCc1cn(Cc2cccc(Cl)c2)nn1,0,-5,-4,1,4,.,.
CC(C)C[C@H](NC(=O)c1[nH]cnc1C(=O)N[C@@H](C)C(=O)OC(C)(C)C)C(=O)OC(C)(C)C,8,-7,11*,4,-2,5,-6
O=C(Nc1ccncc1)c1ccc2c(c1)C(=O)N(CC1CCCO1)C2=O (centres undefined),11*,3,5,4,2,-3,1
CC(C)(C)OC(=O)NCc1ccccc1/C=C/S(=O)(=O)NCCc1ccccc1,1,3,-3,-3,1,.,.
CN1CCN(c2nc3c(c(=O)[nH]c(=O)n3C)n2CC(N)=O)CC1,14*,-5,8,4,2,-5,-2
CCOC(=O)[C@@]12CCC3=C1N(CCC3)C(=O)[C@H](CC(=O)N1CCSCC1)C2,0,3,2,0,0,.,.
CCOc1cc(CNCCO)ccc1OCC(=O)NC(C)(C)C,5,-1,3,2,4,.,.
Cc1ccc(N2C(=O)/C(=C\c3ccco3)SC2=S)cc1,-1,-4,-3,6,4,.,.
CN(Cc1ccccc1)S(=O)(=O)c1cccc(C(=O)OCc2ccc(Oc3ccccc3)cc2)c1,2,-3,0,-3,-3,.,.
CCCOc1ncnc2c1sc1nc3c(cc12)COC(C)(C)C3,7,-4,-1,7,6,.,.
Cc1ccc(CN2CCC[C@]3(N[C@H](c4ccccc4)[C@@H]4C(=O)N(C)C(=O)[C@@H]43)C2=O)cc1,12*,-6,8,7,3,-2,-1
O=C(Nc1cccc(C(F)(F)F)c1)O[C@@H]1CC[C@@]23CCCN2C(=O)CCC[C@H]3C1,2,-8,5,4,1,.,.
CC(C)(C)NC(=O)C[C@H]1C[C@H](C(=O)N2CCCCC2)[C@@]2(CCc3ccccc3)c3[nH]c4ccc(Cl)cc4c3CCN2C1=O,11*,-5,11*,5,1,-5,-1
O=C1C2C3C=CC(CC3)C2C(=O)N1/N=C/c1ccc(O)c(O)c1 (centres undefined),5,-2,0,-6,6,.,.
COc1ccc(NC(=O)Nc2ccccc2OC)cc1,1,-3,1,-2,-12,.,.
COC(=O)c1cccc(NC(=O)CN2CCN(c3ccc(OC)cc3)CC2)c1,13*,2,0,3,-1,-4,-1
OC1COC(c2ccccc2)OC1C1OC(c2ccccc2)OCC1O (centres undefined),0,-1,0,-1,-3,.,.

# Screening results: PubChem, The Scripps Research Institute Molecular Screening Center
